# Sampled rows, rich in hits. Any-hit rate of the full collection: about 12%.
# Sfp inh: inhibitors of Bacillus subtilis Sfp phosphopantetheinyl transferase; Q9F4F7; Biochemical Sfp PPTase activity, qHTS; Potency, µM, without a hit: largest response in the series, negative = inhibition, usual class: inhibitors; 3.5% of 310,000 active; AID 1490;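 further: the enzyme is Sfp with the accession as filed and its product quenches rhodamine fluorescence; 0% = enzyme reaction without inhibitor and -100% = no enzyme wells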
#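 After 15 min at room temperature with compound, 15 nM Sfp received 5 uM rhodamine-CoA plus 12.5 uM BHQ-2-ybbR (50 mM Hepes pH 7.6, 10 mM MgCl2). Rate came from the fluorescence difference over 30 min, ex 525/em 598 nm.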
# JMJD2A Tudor: blocks the human JMJD2A Tudor domain; O75164; AlphaScreen JMJD2A-Tudor / H3K4me3 peptide binding; Potency, µM (highest dose often 114 µM), inactives show at the highest dose activity change, negative = inhibition, usual class: inhibitors; 4.4% of 390,000 active; AID 504339; further: on the % scale 0 is the no-effect control and ±100 the full control effect; nearly all actives have a fitted effect of over 50% in size
# Target sequence (O75164 whole entry, looked up, the tested form may be a part): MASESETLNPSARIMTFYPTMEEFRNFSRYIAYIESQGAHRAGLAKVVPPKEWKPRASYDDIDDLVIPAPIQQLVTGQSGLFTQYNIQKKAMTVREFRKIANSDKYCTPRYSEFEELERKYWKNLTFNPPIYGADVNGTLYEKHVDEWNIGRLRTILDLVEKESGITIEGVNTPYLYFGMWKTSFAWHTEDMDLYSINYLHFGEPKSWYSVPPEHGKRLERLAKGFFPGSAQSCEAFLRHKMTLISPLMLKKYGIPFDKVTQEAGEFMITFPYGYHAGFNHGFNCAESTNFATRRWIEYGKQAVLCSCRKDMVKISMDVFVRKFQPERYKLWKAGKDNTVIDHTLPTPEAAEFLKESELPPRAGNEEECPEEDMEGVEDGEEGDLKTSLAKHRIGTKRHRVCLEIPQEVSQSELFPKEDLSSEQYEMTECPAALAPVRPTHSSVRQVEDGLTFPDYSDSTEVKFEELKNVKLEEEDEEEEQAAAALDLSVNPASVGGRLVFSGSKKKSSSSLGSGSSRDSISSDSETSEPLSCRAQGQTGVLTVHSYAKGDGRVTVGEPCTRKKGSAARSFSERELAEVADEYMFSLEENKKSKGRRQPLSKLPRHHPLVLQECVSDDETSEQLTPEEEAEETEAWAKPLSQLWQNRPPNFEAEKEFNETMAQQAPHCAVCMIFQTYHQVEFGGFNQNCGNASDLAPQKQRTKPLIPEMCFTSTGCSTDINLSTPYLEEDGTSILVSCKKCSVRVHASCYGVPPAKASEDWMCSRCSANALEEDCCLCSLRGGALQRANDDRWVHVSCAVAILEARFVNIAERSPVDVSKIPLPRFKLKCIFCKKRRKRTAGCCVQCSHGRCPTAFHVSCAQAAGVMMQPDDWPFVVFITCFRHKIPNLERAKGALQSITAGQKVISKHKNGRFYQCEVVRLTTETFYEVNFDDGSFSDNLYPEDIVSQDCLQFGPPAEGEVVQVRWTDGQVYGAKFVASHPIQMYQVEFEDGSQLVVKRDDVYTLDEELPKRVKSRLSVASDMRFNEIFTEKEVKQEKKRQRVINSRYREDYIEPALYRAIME
# G9a inh: blocks human histone lysine methyltransferase G9a | AID 504332 | Q96KQ7 | G9a H3K9 monomethylation, AlphaScreen, 2 h | Potency, µM (top dose mostly 102 µM), inactives show at the highest dose activity, negative = inhibition, actives largely listed as inhibitors | 8.8% of 350,000 active; further: on the % scale 0 is the no-effect control and ±100 the full control effect; nearly all actives have a fitted effect of over 75% in size
#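 Signal arises when biotinylated H3K9 peptide, once monomethylated, bridges streptavidin donor and antibody-captured acceptor beads. Enzyme at 20 nM was preincubated 15 min with test compounds; peptide 500 nM and SAM 20 uM then reacted for 2 h.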
# BAZ2B inh: inhibitors of human BAZ2B bromodomain; Q9UIF8; 4.4% of 360,000 active; AlphaScreen BAZ2B-H3K14Ac peptide displacement; AID 504333; Potency, µM (titrated, usually from 114 µM), for the others: at the highest dose activity change, negative = inhibition, actives largely listed as inhibitors; further: on the % scale 0 is the no-effect control and ±100 the full control effect; nearly all actives have a fitted effect of over 60% in size
#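 Protein-peptide AlphaScreen: BAZ2B 50 nM, b-H3K14Ac 50 nM, 1x PBS pH 7.4 + 0.01% Tween-20. Preincubation 30 min RT; cpd 30 min RT (top 110 uM); beads 20 min RT, light-protected.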
# PLK1 PBD inh: PLK1 (human) polo-box domain binding inhibition; 2.8% of 360,000 active; AID 720504; Potency, µM, without a hit: max response, negative = inhibition, actives largely listed as inhibitors; Plk1 PBD binding of FITC phosphopeptide, fluorescence polarization; further: series mostly up to about 57 µM; on the % scale 0 is the no-effect control and ±100 the full control effect; nearly all actives have a fitted effect of over 65% in size
# HP1b chromo inh: blocks HP1-beta chromodomain binding to methylated histone tails | P83916 | AlphaScreen HP1-beta / biotin-H3K9me3 peptide binding | Potency, µM (series often up to 114 µM), for the others: at the top dose activity change, negative = inhibition, actives largely listed as inhibitors | 0.56% of 390,000 active | AID 540317; further: nearly all actives have a fitted effect of over 70% in size
#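 Compound inhibition of the preformed complex between 50 nM HP1-beta and 50 nM biotinylated H3K9me3 peptide was read by AlphaScreen. Buffer was PBS pH 7.4 with 0.01% Tween-20. Incubations ran 30 min at room temperature, with 10 ug/mL donor/acceptor beads.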
# The depositor's hits bear a star; ? = inconclusive; nt = no result given; [ ] = remark or other dose. The call rests on the fitted dose curve; in most records, active means well fitted curve in the direction sought with a large enough effect; inconclusive means small, poorly fitted or top-dose-only effect, or another doubt; inactive means no such curve, though single readings can be large; an effect the other way counts as inactive or inconclusive. Potency means the concentration at half of the fitted maximal effect.
SMILES,Sfp inh,JMJD2A Tudor,G9a inh,BAZ2B inh,PLK1 PBD inh,HP1b chromo inh
Cc1noc(C)c1C(=O)Nc1cc(S(=O)(=O)N2CCCCC2)ccc1N(C)C,nt,-19%,40µM*,10%,1%,12%
CCc1ccc(CNC(=O)CN2C(=O)C3CCCCN3c3ccc(C(=O)N4CCCC4)cc32)cc1 (stereo unspecified),nt,-14%,-51%[59 µM],-15%,nt,18%[57 µM]
CCOc1ccc(-c2cn3c(n2)sc2cc(C(=O)NCCCN4CCCCCC4)ccc23)cc1,nt,-7%,7%[59 µM],16%,nt,58%
CCc1cc(SC#N)cc(CC)c1NC(=O)CCl,-9%,-2%,50µM*,2%,?,46%
COc1ccc(Nc2cc(C)nc3ccc(OC)cc23)cc1,-14%,-21%,nt,-3%,-4%,12%
CC(=O)Nc1ccc(Nc2nc(-c3c(C)nc4ccccn34)cs2)cc1,nt,79µM*,nt,nt,-7%,34%
CCOc1ccc(N2CC(C(=O)OCC(=O)NCc3ccccc3)CC2=O)cc1 (stereo unspecified),14%,-3%,-21%[0.501 µM],9%,-8%,39%
CCOc1ccc(C2N(c3cc(C)on3)C(=O)C3CCCN32)cc1OC (stereo unspecified),7%,35µM*,?,-12%,27µM*,?
CCOC(=O)c1nn(-c2ccc(OC)cc2)c(=O)c2c(NC(=O)Cc3ccccc3)scc12,nt,-12%,nt,nt,nt,nt
c1ccc(CN2CCC3(CC2)Nc2ccccc2S3)cc1,79µM*,?,-40%[59 µM],?,-15%,-11%
Cc1ccc(Nc2cc(C)nc3ncnn23)cc1,21%,-13%,71µM*,-18%,-12%,28%
CC1(C)CC[C@]2(C(=O)O)C(O)C[C@@]3(C)C(=CCC4[C@@]5(C)CCC(O)C(C)(C)C5CC[C@@]43C)C2C1 (stereo partly specified),-4%,nt,nt,nt,nt,nt
CC(=O)Nc1ccc(NC(=S)NC(=O)/C=C/c2ccco2)cc1,-28%,?,2%[0.501 µM],?,?,7%
Cc1cc2c(=O)n(Cc3ccco3)c(SCC(=O)c3ccc(Cl)s3)nc2s1,18µM*,-28%,-26%[12.7 µM],-9%,-3%,26%
Cc1[nH]c2ccccc2c1/C=N/Nc1cccc(C(=O)O)c1,0%,?,4µM*,?,-26%,-15%
Cc1c(Cl)cccc1NC(=O)CSc1nc(=O)n(Cc2ccccn2)c2c1CCC2,nt,6%,1%[59 µM],3%,nt,20%
COc1ccc(-c2cc(C(=O)Nc3cc(C)n(Cc4ccc(Cl)cc4)n3)no2)cc1OC,71µM*,-6%,-31%[59 µM],-1%,1%,12%
O=C(NCc1cccs1)C1CCC(=O)N(Cc2cccc(C(F)(F)F)c2)C1 (stereo unspecified),8%,-11%,nt,1%,-23%,13%
COc1ccc(OCc2cc(C(=O)N(C)CCC3CCOCC3)no2)c(Cl)c1,6%,?,24%,0%,27µM*,0%
CCOc1ccc(N2C(=O)CC(NCCNc3ccc([N+](=O)[O-])cn3)C2=O)cc1 (stereo unspecified),7%,-24%,3.2µM*,-20%,-10%,41%
COc1ccc(OC)c(NC(=O)CCNS(=O)(=O)c2cccc3nsnc23)c1,18%,-13%,-6%,-1%,-9%,17%
Cc1ccccc1NC(=S)c1ccc2ccccc2n1,28µM*,-14%,11µM*,10µM*,2.7µM*,37%
COc1cccc(C(=O)/C=C2\Sc3ccccc3N2C)c1,-11%,82%,54%,57%,-12%,163%
CC(C)c1cc(C(=O)N/N=C/c2ccco2)n[nH]1,-7%,-19%,14%,1%,7.5µM*,10%
